Each structure is given as a SMILES string. Compounds without any hit were thinned out: in the full panel of roughly 83,000, 20% have a hit.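 Note: values are percent growth. 100 is the growth of untreated cells, values between 100 and 0 indicate rising inhibition; between -100 and 0 indicates cell death.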 A number with no mark means an inactive call. The source made the active and inactive calls. How the source made its calls: active means growth percent below 10; inactive means the rest.

One assay has as its system MDA-MB-435 melanoma. The assay can be described thus: NCI-60 one-dose screen, 48 h (100 = growth as untreated, 0 = no growth, -100 = all killed). The conditions noted are these: 10 µM unless noted.
Consider `CC1(C)c2[nH]c3ccccc3c2C[C@]2(C)[C@H]3C(=O)C=C4[C@@H]5C[C@@](C)(C(N)=O)CC[C@]5(C)CC[C@@]4(C)[C@]3(C)CC[C@@H]12`, for which the growth is 83.6%.

Turning to `C[C@H]1[C@H](C)CC[C@]2(C(=O)NCC#CCN3CCN(C)CC3)CC[C@]3(C)C(=CC[C@@H]4[C@@]5(C)Cc6c([nH]c7ccccc67)C(C)(C)[C@@H]5CC[C@]43C)[C@H]12`, the growth is 52.2%.

With `CC(=O)O[C@@H]1C2CCC3C(CC[C@@]4(C)C3CC[C@@H]4C(C)N(C)C)[C@@]2(C)CC[C@@H]1NC(=O)C=C(C)C` (stereo partly specified), the growth is -47.4% (active).

Turning to `CCN1C(=O)N(CC)C2Nn3c(s/c(=C\c4ccc(OC)cc4)c3=O)=NC21` (stereo unspecified), the growth was -26.9% (active).

Take `CN1CCC(=C(c2ccccc2)c2ccccc2)C(c2ccccc2)C1` (stereo unspecified): the growth was 102%.

For `O=C(Cc1ccccc1)NNc1nc(Cl)nc(N2CCN(C(c3ccccc3)c3ccccc3)CC2)n1`, the growth was 100%.

Take `N#CC(C#N)=Cc1cc2ccccc2nc1Oc1ccc(C(F)(F)F)cc1`: the growth is 97%.

Consider `COc1cc(/C=C\c2cc(OC)c(OC)c(OC)c2)cc(N)c1OC`, for which the growth is 1.87% (active).

As to `COc1cccc(-c2nc3occn3c2-c2ccnc(NCCCNS(=O)(=O)c3ccc(C(F)(F)F)cc3)n2)c1`, the growth was 76.3%.

Regarding `O=C(O)c1ccc2c(c1)C(=O)N(Cc1ccccc1)C2=O`, the growth was 106%.

Take `C=C(C)[C@@H]1CC[C@]2(C(=O)N3CCN(C)CC3)CC[C@]3(C)[C@H](CC[C@@H]4[C@@]5(C)CC[C@H](O)C(C)(C)[C@@H]5CC[C@]43C)[C@@H]12`: the growth is -82.1% (active).

Consider `Cn1cc(-c2nc(-c3c[nH]c4c(Cl)nccc34)cs2)c2cc(Br)ccc21`, for which the growth was 79.4%.

As for `O=S(=O)(NCCCNc1nccc(-c2c(-c3cccc(F)c3)nc3sccn23)n1)c1cccc(F)c1`, the growth was 24%.

Turning to `Cn1c(N2NC(=O)C(N=Nc3ccc(S(N)(=O)=O)cc3)C2=O)nc(-c2ccco2)c(C#N)c1=O` (stereo unspecified), the growth was 119%.

As to `NC(=S)N1N=C(c2ccccc2)CC1c1cn(-c2ccccc2)nc1-c1ccc(OCc2ccccc2)cc1` (stereo unspecified), the growth is 109%.

With `CCCCOc1ccc(/C(C)=N/Nc2cc(C)nc3ccc(Br)cc23)cc1`, the growth is 92.8%.

Consider `CN(C)CC(O)c1ccc(/C=C/c2ccc(Cl)cc2)cc1` (stereo unspecified), for which the growth is -48.2% (active).

Take `CC(=O)Nc1cccc(-c2ccc3c(c2)NC(=O)/C3=C\c2ccc[nH]2)c1`: the growth was 25.6%.

In the case of `O=C(Nc1ncc(Cc2cc(Cl)ccc2Cl)s1)c1cccs1`, the growth was 4.2% (active).

As to `N#C/C(=C\c1ccc([N+](=O)[O-])s1)c1nc2cc(Cl)ccc2s1`, the growth is 29.6%.

With `CCN(Cc1ccccc1)c1ccc(C=O)cc1`, the growth was 107%.

Consider `CCN1CCN(CCNc2nccc(-c3c(-c4cccc(OC)c4)nc4occn34)n2)S1(=O)=O`, for which the growth was 52.2%.

Regarding `CNC(=O)c1cc(Cn2nc(C)c(NC(=O)Nc3ccc(Cl)c(C(F)(F)F)c3)c2C)ccn1`, the growth was 100%.

For `CC1(C)CC(=O)C2=C(C1)N(c1ccc(F)cc1F)C(N)=C(C#N)C2c1cc(Br)ccc1F` (stereo unspecified), the growth is 101%.

`CCC(CC)NCC(C)(C)O`: the growth is 108%.

For `COCCCN1CC(O)=C(c2nc(-c3ccc(C)cc3)cs2)C1=N`, the growth was 105%.

`CC(=O)N1c2ccccc2NC2=C(C(=O)NC2(C)C)C1c1ccco1` (stereo unspecified): the growth is -19.1% (active).

As for `Cc1c(C(=O)NCCC(=O)NO)sc2ncnc(Nc3ccc(F)c(Cl)c3)c12`, the growth is 102%.

With `COc1ccc(C(=O)c2cc(C)c(OC)c(C)c2)c(OC)c1OC(=O)C(Cl)Cl`, the growth was -28.4% (active).

As to `COc1ccc(-c2[nH][nH]c(=O)c2-c2nc3ccccc3s2)cc1`, the growth was 101%.

Turning to `CN(C)c1ccc(Nc2c3ccccc3nc3cc(NC(=O)CCN4CCCC4)ccc23)cc1`, the growth is -94.4% (active).

`CCOC(=O)c1ccc2c(c1)ncn2-c1ccc(NC(=O)Nc2cccc(C)c2)cc1`: the growth is 77.6%.

As to `C/C=C(\C)C(=O)NC1=CC[C@@]2(C)C(=CCC3C2CC[C@@]2(C)C3CC[C@@H]2C(C)N(C)C)C1=O` (stereo partly specified), the growth was -2.62% (active).

Turning to `COc1ccc(NC(N)=NCCCOc2ccc(F)cc2)cc1`, the growth was 80.4%.

Consider `Cc1cc2nc3c4cc(C=O)ccc4n(CCN(C)C)c3nc2cc1C`, for which the growth is 25.6%.

As for `CC(=O)N1N=C(c2ccc(-n3ccc(C(F)(F)F)n3)c(F)c2)CC1c1ccc[nH]1` (stereo unspecified), the growth was 99.8%.

In the case of `Brc1ccc(Nc2csc(-c3ccccn3)n2)cc1`, the growth was 100%.

`Cc1ccc(C(=O)/C(=C\c2ccc([N+](=O)[O-])cc2)S(=O)Cc2ccc(F)cc2)cc1` (stereo unspecified): the growth was 45.5%.

The subject of the next assay is SW-620 colon. Described as above. The conditions noted are these: 10 µM unless noted.
For the compound `CC1(C)c2[nH]c3ccccc3c2C[C@]2(C)[C@H]3C(=O)C=C4[C@@H]5C[C@@](C)(C(N)=O)CC[C@]5(C)CC[C@@]4(C)[C@]3(C)CC[C@@H]12`, the growth was 79.4%.

Regarding `C[C@H]1[C@H](C)CC[C@]2(C(=O)NCC#CCN3CCN(C)CC3)CC[C@]3(C)C(=CC[C@@H]4[C@@]5(C)Cc6c([nH]c7ccccc67)C(C)(C)[C@@H]5CC[C@]43C)[C@H]12`, the growth was 57.5%.

In the case of `CC(=O)O[C@@H]1C2CCC3C(CC[C@@]4(C)C3CC[C@@H]4C(C)N(C)C)[C@@]2(C)CC[C@@H]1NC(=O)C=C(C)C` (stereo partly specified), the growth is -64.5% (active).

Consider `CCN1C(=O)N(CC)C2Nn3c(s/c(=C\c4ccc(OC)cc4)c3=O)=NC21` (stereo unspecified), for which the growth is 25.5%.

For `CN1CCC(=C(c2ccccc2)c2ccccc2)C(c2ccccc2)C1` (stereo unspecified), the growth is 92.9%.

Regarding `O=C(Cc1ccccc1)NNc1nc(Cl)nc(N2CCN(C(c3ccccc3)c3ccccc3)CC2)n1`, the growth is 82.3%.

In the case of `N#CC(C#N)=Cc1cc2ccccc2nc1Oc1ccc(C(F)(F)F)cc1`, the growth was 74.5%.

On to `COc1cc(/C=C\c2cc(OC)c(OC)c(OC)c2)cc(N)c1OC`, for which the growth was 75%.

As to `COc1cccc(-c2nc3occn3c2-c2ccnc(NCCCNS(=O)(=O)c3ccc(C(F)(F)F)cc3)n2)c1`, the growth is 124%.

As for `O=C(O)c1ccc2c(c1)C(=O)N(Cc1ccccc1)C2=O`, the growth was 98.6%.

Turning to `C=C(C)[C@@H]1CC[C@]2(C(=O)N3CCN(C)CC3)CC[C@]3(C)[C@H](CC[C@@H]4[C@@]5(C)CC[C@H](O)C(C)(C)[C@@H]5CC[C@]43C)[C@@H]12`, the growth was -74.8% (active).

With `Cn1cc(-c2nc(-c3c[nH]c4c(Cl)nccc34)cs2)c2cc(Br)ccc21`, the growth was 98.6%.

`O=S(=O)(NCCCNc1nccc(-c2c(-c3cccc(F)c3)nc3sccn23)n1)c1cccc(F)c1`: the growth was 76.7%.

Consider `Cn1c(N2NC(=O)C(N=Nc3ccc(S(N)(=O)=O)cc3)C2=O)nc(-c2ccco2)c(C#N)c1=O` (stereo unspecified), for which the growth is 51.9%.

Turning to `NC(=S)N1N=C(c2ccccc2)CC1c1cn(-c2ccccc2)nc1-c1ccc(OCc2ccccc2)cc1` (stereo unspecified), the growth is 106%.

In the case of `CCCCOc1ccc(/C(C)=N/Nc2cc(C)nc3ccc(Br)cc23)cc1`, the growth is 5.89% (active).

Regarding `CN(C)CC(O)c1ccc(/C=C/c2ccc(Cl)cc2)cc1` (stereo unspecified), the growth was -68.7% (active).

Turning to `CC(=O)Nc1cccc(-c2ccc3c(c2)NC(=O)/C3=C\c2ccc[nH]2)c1`, the growth was 37.9%.

In the case of `O=C(Nc1ncc(Cc2cc(Cl)ccc2Cl)s1)c1cccs1`, the growth is 48.5%.

`N#C/C(=C\c1ccc([N+](=O)[O-])s1)c1nc2cc(Cl)ccc2s1`: the growth was 1.39% (active).

As to `CCN(Cc1ccccc1)c1ccc(C=O)cc1`, the growth was 97.9%.

Regarding `CCN1CCN(CCNc2nccc(-c3c(-c4cccc(OC)c4)nc4occn34)n2)S1(=O)=O`, the growth was 132%.

As for `CNC(=O)c1cc(Cn2nc(C)c(NC(=O)Nc3ccc(Cl)c(C(F)(F)F)c3)c2C)ccn1`, the growth is 111%.

In the case of `CC1(C)CC(=O)C2=C(C1)N(c1ccc(F)cc1F)C(N)=C(C#N)C2c1cc(Br)ccc1F` (stereo unspecified), the growth is 89.6%.

As for `CCC(CC)NCC(C)(C)O`, the growth was 107%.

Turning to `COCCCN1CC(O)=C(c2nc(-c3ccc(C)cc3)cs2)C1=N`, the growth is 104%.

Regarding `CC(=O)N1c2ccccc2NC2=C(C(=O)NC2(C)C)C1c1ccco1` (stereo unspecified), the growth is 81.1%.

Turning to `Cc1c(C(=O)NCCC(=O)NO)sc2ncnc(Nc3ccc(F)c(Cl)c3)c12`, the growth is 101%.

In the case of `COc1ccc(C(=O)c2cc(C)c(OC)c(C)c2)c(OC)c1OC(=O)C(Cl)Cl`, the growth was 20%.

As to `COc1ccc(-c2[nH][nH]c(=O)c2-c2nc3ccccc3s2)cc1`, the growth was 101%.

`CN(C)c1ccc(Nc2c3ccccc3nc3cc(NC(=O)CCN4CCCC4)ccc23)cc1`: the growth was -33.3% (active).

For `CCOC(=O)c1ccc2c(c1)ncn2-c1ccc(NC(=O)Nc2cccc(C)c2)cc1`, the growth was 81.6%.

On to `C/C=C(\C)C(=O)NC1=CC[C@@]2(C)C(=CCC3C2CC[C@@]2(C)C3CC[C@@H]2C(C)N(C)C)C1=O` (stereo partly specified), for which the growth was -11% (active).

On to `COc1ccc(NC(N)=NCCCOc2ccc(F)cc2)cc1`, for which the growth was 88.6%.

Regarding `Cc1cc2nc3c4cc(C=O)ccc4n(CCN(C)C)c3nc2cc1C`, the growth was 1.57% (active).

On to `CC(=O)N1N=C(c2ccc(-n3ccc(C(F)(F)F)n3)c(F)c2)CC1c1ccc[nH]1` (stereo unspecified), for which the growth was 107%.

Turning to `Brc1ccc(Nc2csc(-c3ccccn3)n2)cc1`, the growth was 71%.

On to `Cc1ccc(C(=O)/C(=C\c2ccc([N+](=O)[O-])cc2)S(=O)Cc2ccc(F)cc2)cc1` (stereo unspecified), for which the growth was -27.7% (active).

The values above are taken from PubChem BioAssay (NCI).
